SKKanGAS inh – S. pyogenes SKKanGAS growth inhibitors in kanamycin, primary screen, streptokinase expression inhibitor project, SKKanGAS strain, BacTiter-Glo luminescence. 300,000 compounds, 1.3% hits. inhibition, % at 7.5 µM. 6 h. AID 1662, 2009;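 active means mean replicate score, as percent of positive control median, at least 50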;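 further: strain carries kanamycin resistance gene driven by streptokinase promoter and grows in 40 µg/ml kanamycin; loss of luminescence reflects streptokinase promoter inhibition or plain growth inhibition; 0% = median of DMSO wells and 100% = positive control at its reference dose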
NALP3 yeast inh – NALP3 inflammasome inhibitors in reconstituted yeast, primary screen, luminescence, uHTS; inhibition, % at 10 µM; 330,000 compounds, 0.39% hits; Yeast reconstituted NLRP3/ASC/caspase-1, beta-gal luminescence, 24 h; AID 2825, 2010;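 active means inhibition of 50% or more; inactive means inhibition below 50%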;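 further: plate controls were induced DMSO wells for no effect and uninduced yeast grown without galactose for full effect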
tim10-1 inh – growth inhibitors of tim10-1 mutant yeast, primary screen, luminescence, uHTS | inhibition, % at 20 µM | AID 463190, 2010 | S. cerevisiae tim10-1 ts strain growth, BacTiter-Glo, 24 h | 330,000 compounds, 2.2% hits;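 active means inhibition of at least 40%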;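 further: mutant grown at 25 °C; 0% = DMSO wells with yeast and 100% = wells holding no yeast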
tim23-1 inh – growth inhibitors of tim23-1 mutant yeast, primary screen, luminescence, uHTS. S. cerevisiae tim23-1 growth, BacTiter-Glo luminescence, 24 h. inhibition, % at 20 µM. 330,000 compounds, 1.3% hits. AID 463212, 2010;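 active means growth inhibition of the mutant yeast at or above 50%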;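 further: temperature-sensitive mutant grown at 25 °C; plate controls were DMSO-treated mutant yeast for no effect and medium wells lacking yeast for full effect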
TIM10 inh – growth inhibitors of isogenic TIM10 control yeast, primary screen, counter-screen for tim10-1 yeast inhibitor project, luminescence, uHTS; 330,000 compounds, 1.4% hits; inhibition, % at 10 µM; S. cerevisiae TIM10 strain growth, BacTiter-Glo luminescence, 24 h;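 active means inhibition of 40% or more at the single tested concentration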;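 further: wild-type TIM10 isogenic control strain grown at permissive 25 °C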
PfHsp90 set2 – growth inhibition of PfHsp90-expressing yeast, primary screen, antimalarial PfHsp90 inhibitor project, S. cerevisiae, BacTiter-Glo luminescence, single point, set 2; 310,000 compounds, 0.32% hits; AID 504621, 2011; BacTiter-Glo ATP, 48 h; yeast lacking PDR1 and PDR3 efflux regulators; inhibition, % at 9.4 µM;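 active means every replicate shows inhibition above about 80%, whatever the replicate mean, limit read from the data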;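 further: 0% = DMSO neutral controls and 100% = 20 µM radicicol positive controls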
tim10-1 conf – growth inhibitors of tim10-1 mutant yeast, confirmation, single concentration, luminescence, S. cerevisiae; shares compounds with tim10-1 inh; S. cerevisiae tim10-1 ts strain growth, BacTiter-Glo, 24 h; inhibition, % at 20 µM; 7,400 compounds, 56% hits; AID 463213, 2010;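 active means inhibition of yeast growth at or above a set limit in either of two repeat tests at 20 µM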;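 further: tim10-1 mutant grown at permissive 25 °C to find synthetic lethal compounds; 0% = DMSO yeast wells and 100% = medium wells without yeast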
An asterisk follows results filed as active; . = no result shown. A selection: hits, their analogues and other compounds. The true share with any hit is near 4.6%.

SMILES | SKKanGAS inh | NALP3 yeast inh | tim10-1 inh | tim23-1 inh | TIM10 inh | PfHsp90 set2 | tim10-1 conf
COc1ccccc1N(CC(=O)N1CCN(c2ccccc2)CC1)S(=O)(=O)c1ccc(C)cc1 | 3 | 3 | 19 | 25 | 10 | 6 | .
N#Cc1ccc(CN2CCN(C(=O)c3ccc(S(=O)(=O)NCc4ccco4)cc3)CC2)cc1 | . | 8 | 7 | 13 | 7 | -14 | .
COc1ccc(-c2cc(=O)oc3cc(OC(=O)C4CCCCC4)c(Cl)cc23)cc1 | 20 | -15 | 44* | 37 | 38 | -61 | 36*
Cc1cccc(NC(=O)c2ccc([N+](=O)[O-])s2)n1 | 0 | 7 | 61* | 38 | 35 | 3 | 58*
O=c1c2ccccc2sn1-c1ccc(S(=O)(=O)N2CCCCC2)cc1 | -3 | 18 | 19 | 1 | 22 | -11 | .
CC(NC(=O)c1ccc(F)cc1)c1nc2ccccc2n1Cc1ccccc1F (configuration not stated) | 2 | 4 | 42* | 27 | 8 | 11 | 29*
CC(C)(C)c1ccc(NC(=O)C2CCCN(c3cnccn3)C2)cc1 (configuration not stated) | 3 | 0 | 30 | 35 | 27 | -8 | .
Cc1ccccc1NC(=O)Cc1nc(COC(=O)CCNS(=O)(=O)c2ccccc2)cs1 | -1 | 12 | 11 | 3 | -4 | . | .
Cc1ccccc1-n1c(SCc2ccccn2)nc2n[nH]c(C)c2c1=N | -3 | 16 | 40* | 38 | 18 | 21 | 38*
C/C(=N\O)c1ccc2c3ccccc3n(C)c2c1 | -6 | 19 | 44* | 46 | 18 | . | 23
O=[N+]([O-])/C(Cl)=C(/NCCO)C(Cl)=C(Cl)Cl | . | . | . | . | . | -22 | .
COc1c(OC(C)=O)ccc(/C=C/c2ccc3cccc(OC)c3n2)c1[N+](=O)[O-] | 6 | 17 | 41* | 43 | 13 | -7 | 28
O=C(Nc1nccs1)c1ccc(-c2ccccc2[N+](=O)[O-])o1 | 8 | -1 | -2 | 29 | 19 | -27 | .
COc1ccccc1/C=C1\SC(=S)N(NS(=O)(=O)c2ccc(C)cc2)C1=O | 17 | -28 | 44* | 40 | 17 | -2 | 18
O=C1c2ccccc2NC(c2ccc([N+](=O)[O-])cc2)N1O (configuration not stated) | -13 | 44 | 2 | 14 | 13 | 15 | .
O=S1(=O)CC(O)C(N2CCCCC2)C1 (configuration not stated) | -6 | 9 | 24 | 9 | -2 | 11 | .
O=C(Nc1ccccc1Cl)C1C2CCC3C(CCC21)C3(Cl)Cl (configuration not stated) | -4 | 14 | 17 | 9 | 2 | 2 | .
CC(NC(=O)CCN1C(=O)c2ccccc2C1=O)c1ccccc1 (configuration not stated) | -3 | 12 | -2 | -2 | 4 | -16 | .
O=C(NCC(O)c1ccc([N+](=O)[O-])cc1)C1=COCCO1 (configuration not stated) | . | 17 | -13 | 2 | 6 | 8 | .
O=C(CNS(=O)(=O)c1c(Cl)cccc1Cl)OCc1csc(-c2ccccc2)n1 | -19 | -2 | 47* | 47 | 14 | 14 | 32*
Cc1ccc2cccc(OCc3ccc(Br)cc3)c2n1 | 2 | 40 | 44* | 39 | 40 | 3 | 17
Cc1cccc(NC(=S)N(CCN2CCOCC2)Cc2ccccc2F)c1 | -4 | -3 | 42* | 16 | -6 | 3 | 5
Cc1cc(OCC(=O)N2CCN(c3ccccn3)CC2)c(C)cc1Br | 2 | 7 | 23 | 28 | 2 | -10 | .
Oc1cc(-c2ccccc2)c2ccccc2c1 | 3 | -38 | 54* | 47 | 7 | -114 | 51*
Cc1[nH]nc2c1C(c1ccc(-c3ccc(Cl)cc3)o1)C(C#N)=C(N)O2 (configuration not stated) | -1 | 15 | 34 | 34 | 22 | 1 | .
SMILES | SKKanGAS inh | NALP3 yeast inh | tim10-1 inh | tim23-1 inh | TIM10 inh | PfHsp90 set2 | tim10-1 conf
CC1CCCCC1NC(=O)NC(=O)CCl (configuration not stated) | -10 | -33 | 46* | 41 | 15 | -6 | 31
COc1ccc(C2(C(=O)c3ccccc3)C(=O)c3ccccc3C2=O)cc1 | -2 | 17 | 10 | 35 | 10 | 3 | .
Cn1c(=O)[nH]c(=O)c2c1nc(N1CCCC1)n2CCCSc1nnnn1-c1ccccc1 | 6 | 6 | 14 | 18 | -2 | -6 | .
CC(C)C(=O)NC(=S)N(Cc1ccccc1)Cc1ccccc1 | -9 | 15 | 41* | 22 | 37 | -38 | 27
C/C(CC(=O)Nc1ccc(C)c(Cl)c1)=N\NC(=O)Cc1ccccc1 | 11 | 4 | 3 | 25 | -3 | 15 | .
O=S(=O)(c1ccc(NC(=S)N/N=C/c2c3ccccc3cc3ccccc23)cc1)N1CCOCC1 | . | -1 | 50* | 17 | 34 | -49 | 30*
CCn1c(=O)n(CC)c2cc(N3CCCC3)c(NC(=O)c3ccc(C)cc3)cc21 | -8 | 15 | 42* | 32 | -9 | 28 | -15
Cc1ccc(NC2=C(NCCO)C(=O)c3ccccc3C2=O)cc1 | 2 | 8 | 43* | 27 | 19 | -12 | 12
Clc1ccccc1/C=C/c1ccnc2ccccc12 | 38 | 28 | 44* | 37 | 13 | -6 | 26
CCCCCc1nnc(NC(=O)C2COc3ccccc3O2)s1 (configuration not stated) | 13 | 40 | 46* | 50 | 21 | 0 | 40*
COc1ccc(/C=C(/C(=O)Nc2ccccc2C(=O)NC(C)C)c2ccccc2)cc1 | 39 | 19 | 35 | 2 | 33 | . | .
CCOc1ccc2[nH]c3ncccc3c(=O)c2c1 | 4 | 32 | -2 | 11 | 6 | 17 | .
Cc1ccc(NC2CCCN(C(=O)c3cccc(-c4ncc[nH]4)c3)C2)cc1C (configuration not stated) | -5 | -3 | -9 | 17 | 5 | -14 | .
CCC1(C)C(Nc2c(C)cccc2C)=NC(=S)N1c1ccc(NC(C)=O)cc1 (configuration not stated) | 2 | 10 | 9 | 19 | -5 | 10 | .
CC(=O)c1cccc(NC(=O)c2csc3c2CCCCC3)c1 | 14 | 10 | 32 | 18 | 19 | -39 | .
CCn1nc(C)c(C(=O)Nc2cc(Oc3cc(C)cc(C)c3)cc([N+](=O)[O-])c2)c1C | 30 | -16 | 43* | 42 | 35 | 29 | 39*

Screens: PubChem, several laboratories
